aSyn UTR act: Activators working through SNCA 5'UTR binding (MLPCN); AID 1814; activity score, % (tested at 7.5 µM), hits read low; alpha-synuclein 5'UTR reporter, activators screen; hit rate 7.1% among 300,000; in the data active = activity score below about -60%
Active calls of the source: *. A selection follows.

SMILES | aSyn UTR act
CSc1ccccc1NC(=O)COc1ccccc1Cl | -65*
CCc1ccccc1OCC(=O)Nc1nc(-c2cccnc2)cs1 | 70
O=C(Nc1ccc(C(=O)c2ccccc2)cc1)c1ccccc1 | -189*
Cc1ccc(-n2ncc3c(NCc4cccnc4)ncnc32)cc1C | -90*
O=C(Nc1nc2ccc(Cl)cc2s1)c1cccc(N2C(=O)CCC2=O)c1 | -78*
N#C/C(=C\c1ccc(O)c([N+](=O)[O-])c1)c1nc2ccccc2s1 | -66*
C/C(=N/NC(=O)c1ccc(C)s1)c1cccc(NC(=O)COc2ccc(Cl)cc2C)c1 | -73*
CCOc1ccc(N/C=C/C(=O)c2ccccc2)c([N+](=O)[O-])c1 | 87
O=C(c1ccc(Cl)cc1)C(CN1CCCC1)c1ccccc1 (stereo unspecified) | -155*
O=c1[nH]c2ccccc2nc1/C=C/c1ccc(F)cc1 | -139*
Cc1ccc(-n2nnc(-c3nccs3)n2)cc1 | 95
COC(=O)c1sc(NC(=O)c2ccoc2C)nc1C | -136*
N/C(=N\NC(=O)c1cccs1)c1cc2ccccc2oc1=O | -64*
Fc1ccccc1-c1nc(-c2ccc(Br)o2)no1 | -74*
Cc1ccc(NC(=S)N2CCCCCC2)cc1 | -94*
Cc1ccc(OCc2nc(-c3ccccc3)no2)c(C)c1 | -212*
C=CCn1c(SCC(=O)c2[nH]c(C)c(C(=O)OCC)c2C)nc2scc(-c3ccc(OC)c(OC)c3)c2c1=O | 60
O=C(Nc1cc2c(cc1Br)OCCO2)c1cccs1 | -142*
CCC(CC)C(=O)Nc1cccc(C(=O)Nc2ccc3c(c2)OCO3)c1 | -121*
COc1cccc(NC(=O)C(=O)N2CCOCC2)c1 | -173*
O=C(/C=C/c1ccoc1)c1ccccc1O | -76*
O=C(CSc1ccc(-c2cccs2)nn1)N1CCCCCC1 | -71*
Cc1ccccc1OCC(=O)Nc1nc2ccccc2[nH]1 | -111*
CN(CC(=O)N1CCc2ccccc21)S(=O)(=O)c1cccs1 | -130*
CC(=O)c1ccc(NC(=S)NC(=O)/C=C/c2ccccc2)cc1 | -104*
SMILES | aSyn UTR act
NC(=O)c1ccsc1NC(=O)CSc1ccccc1F | -119*
O=C(O)c1ccc(-c2nc(-c3ccc(Cl)cc3)cs2)cc1 | -173*
O=C(Nc1cc(Cl)cc(Cl)c1)c1cccc(OC(F)F)c1 | -98*
O=C(N/N=C/C(Br)=C\c1ccccc1)c1ccco1 | -226*
CCCC(=O)Nc1nc2c(s1)COc1ccccc1-2 | -134*
COc1ccc(C(=O)Nn2c(SCC(=O)N3CCC(C)CC3)nc3ccccc3c2=O)cc1 | 83
O=C(Nc1ccc(Cc2ccncc2)cc1)c1ccco1 | -75*
O=c1c2ccccc2oc2nc(-c3ccco3)n(-c3ccccc3)c(=O)c12 | -251*
Cc1csc(NC(=O)c2sccc2C)n1 | -68*
O=C(c1ccco1)N1CCN(c2nc3ccsc3c(=O)s2)CC1 | -98*
Cc1nc(NC(=O)c2cc3ccccc3o2)ccc1Br | -160*
O=C(COc1ccccc1)Nc1ccccc1N1CCN(c2ccccc2)CC1 | 43
Cc1ccc(C(=O)CC(=O)c2ccccc2)cc1 | -238*
Cn1ccnc1SCC(=O)c1c[nH]c2ccccc12 | -160*
CN(C)c1cccc(C(=O)NC2CCCCCC2)c1 | -118*
Cc1ccc2c(C)c(C(=O)N3CCN(Cc4ccc5c(c4)OCO5)CC3)oc2c1C | -63*
O=C(CSc1nc2ccc(Cl)cc2[nH]1)c1ccc2c(c1)OCO2 | -67*
CCc1ccc(-c2ccc(C(=O)O)cc2)nc1 | -126*
CCCCOc1ccc(-c2nc(=S)[nH][nH]2)cc1 | -65*
CN(C)C(=O)c1cc(C(=O)c2ccc(C(F)(F)F)cc2F)c[nH]1 | -68*
Cc1nn(-c2ccccc2)c(C)c1C(=O)OCC(=O)N(C)C1CCS(=O)(=O)C1 (stereo unspecified) | -90*
Cc1ccccc1-c1cc(-c2ccccc2O)on1 | -216*
FC(F)Sc1ccc(Nc2ncnc3nc[nH]c23)cc1 | -73*
O=C(Nc1nc2c(F)cccc2s1)C1CC1 | -111*
CC(=O)Nc1nc2ccccc2n1CCOc1ccccc1Cl | 73
SMILES | aSyn UTR act
Cc1cc(C(=O)CSc2ccc(F)cc2)cc(C)c1O | -109*
Cc1ccc(C(=O)NC2CCc3ccccc3C2=O)cc1 (stereo unspecified) | -169*
CCOC(=O)CNC(=O)c1cc(-c2ccc3c(c2)OCCO3)oc1C | -99*
Cc1ccccc1Cn1c(O)c(N=NC(=S)Nc2ccccc2F)c2ccccc21 | 73
O=C(NCCc1cccs1)C1CC(c2ccccc2[N+](=O)[O-])=NO1 (stereo unspecified) | -93*
O=[N+]([O-])c1ccc(N/N=C/c2cccc(O)c2O)cc1 | -170*
O=C(NCC1CC1)c1ccc2c3n(nc2c1)-c1ccc(Cl)cc1CO3 | -166*
CCOc1cc(CNc2ccc3c(c2)OCCO3)cc(Br)c1OCC(N)=O | -66*
COc1ccc(OC)c(C(=O)CC2OC(=O)c3ccccc32)c1 (stereo unspecified) | -70*
O=C(Nc1nnc(SCc2ccccc2)s1)C1=COCCO1 | -72*
COc1ccc2c(c1)CCc1c(C(=O)NCc3cccnc3)noc1-2 | -91*
CCC1CCCCN1C(=O)CSc1nnc(-c2ccc(Cl)s2)o1 (stereo unspecified) | -62*
Cc1ccc(NC(=O)c2cccc(OC(F)F)c2)c(OC(F)F)c1 | -71*
